# Laboratory results from PubChem BioAssay (NCI).
# This is part of a sample that, as a whole, favours compounds with a hit. Of some 83,000 tested, about 20% had one in any assay.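 For each line, cells grew in 96-well plates with the test compound present at a single concentration for 48 hours.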 A number with no mark means an inactive call. Active and inactive are the calls of the source. How the source made its calls: active means growth percent below 10; inactive means the rest.
# Legend:
# Experiment in all cases: NCI-60 one-dose screen, 48 h (100 = growth as untreated, 0 = no growth, -100 = all killed)
# NCI-H23 lung = conditions: 10 µM unless noted
# NCI-H226 lung = conditions: 10 µM unless noted
# HOP-62 NSCLC = conditions: 10 µM unless noted
# NCI-H460 lung = conditions: 10 µM unless noted
# HOP-92 NSCLC = conditions: 10 µM unless noted
# NCI-H522 lung = conditions: 10 µM
# 786-0 renal = conditions: 10 µM unless noted
# COLO 205 colon = conditions: 10 µM unless noted
# DU-145 prostate = conditions: 10 µM unless noted
# K-562 leukemia = conditions: 10 µM unless noted
# MALME-3M melanoma = conditions: 10 µM unless noted
# MDA-MB-231 breast = conditions: 10 µM unless noted
# RXF 393 renal = conditions: 10 µM unless noted
# SF-268 CNS = conditions: 10 µM unless noted
# SF-295 CNS = conditions: 10 µM unless noted
# SF-539 CNS = conditions: 10 µM unless noted
# UACC-257 melanoma = conditions: 10 µM unless noted
# M14 melanoma = conditions: 10 µM unless noted
# A549/ATCC NSCLC = conditions: 10 µM unless noted
# NCI-H322M lung = conditions: 10 µM unless noted
SMILES,growth (NCI-H23 lung),growth (NCI-H226 lung),growth (HOP-62 NSCLC),growth (NCI-H460 lung),growth (HOP-92 NSCLC),growth (NCI-H522 lung) [%],growth (786-0 renal),growth (COLO 205 colon),growth (DU-145 prostate),growth (K-562 leukemia),growth (MALME-3M melanoma),growth (MDA-MB-231 breast),growth (RXF 393 renal),growth (SF-268 CNS),growth (SF-295 CNS),growth (SF-539 CNS),growth (UACC-257 melanoma),growth (M14 melanoma),growth (A549/ATCC NSCLC),growth (NCI-H322M lung)
O=C(c1ccc(Cl)cc1)c1ccc(Cl)cc1,104%,100%,98.8%,107%,101%,85.2,114%,117%,108%,98.2%,129%,124%,103%,104%,102%,107%,,,,
O=C(NCCCl)NCCN1c2nc3ccccc3cc2Sc2cc3ccccc3nc21,39.1%,63.5%,51.7%,26%,-5.57% (active),55.4,57.9%,73.8%,,21.5%,60.4%,39.5%,,44.2%,409%,38.3%,65.8%,69.2%,,
Nc1nc(Nc2ccccc2SSc2ccccc2Nc2nc(N)nc(-c3cccc(Cl)c3)n2)nc(-c2cccc(Cl)c2)n1,78.6%,82.7%,7.83% (active),89.9%,105%,,99.1%,119%,97%,81.9%,104%,74.8%,106%,99.9%,79.2%,99.6%,112%,95.4%,-24.8% (active),
O=c1ccn(C2CC=C(CO)O2)c(=O)[nH]1 (stereo not given),91.9%,95.7%,102%,124%,38.1%,,93.4%,106%,108%,92.8%,80.9%,104%,8.91% (active),109%,92.9%,99.8%,78.3%,81.4%,106%,
Cc1cc(Br)c(C)cc1Br,97.9%,94.4%,99.4%,114%,91.4%,96,101%,110%,102%,89.8%,121%,111%,106%,100%,89.2%,103%,94.4%,100%,,
COc1ccc(NC(=O)c2ccc(-c3ccccc3)cc2)c(C(N)=O)c1,94.5%,94.9%,103%,100%,103%,,106%,110%,102%,92.5%,91.6%,91.3%,,113%,99.3%,97.4%,102%,110%,94.1%,
CS(=O)(=O)N1CCN(Cc2cc3nc(-c4cccc5[nH]ncc45)nc(N4CCOCC4)c3s2)CC1 (tested in a mixture with another compound),23.4%,8.7% (active),23.6%,21.7%,-37.6% (active),,-10.5% (active),8.18% (active),21.3%,58.5%,-15.2% (active),42.9%,-34.2% (active),31.4%,1.83% (active),3.67% (active),20%,25%,4.32% (active),
COC(=O)C1CCN(S(=O)(=O)c2ccc(-c3ccccc3)cc2)CC1,97.7%,93.3%,113%,110%,86.8%,99.8,113%,108%,110%,103%,122%,115%,,102%,195%,101%,62.7%,107%,,
[N-]=[N+]=NCc1ncc(-c2ccc(C(F)(F)F)cc2)c(NC2CCCCCC2)n1,66.1% [50 µM],80.9% [50 µM],,58.4% [50 µM],,,68.7% [50 µM],87.2% [50 µM],73.4% [50 µM],34.5% [50 µM],85% [50 µM],73% [50 µM],87.7% [50 µM],75.5% [50 µM],49.9% [50 µM],82.2% [50 µM],89.3% [50 µM],74.6% [50 µM],59.4% [50 µM],89.5% [50 µM]
